# Data taken from PubChem BioAssay AID504465 (National Center for Advancing Translational Sciences (NCATS), 2011).
# Hit rate of the full screen: of about 2,100 compounds, about 210 (10%) were called active. Another 53% or so got no clear call; they are omitted. The call rests on the fitted dose curve; in most records, active means well fitted inhibition curve with a large enough effect; inconclusive means small, poorly fitted or top-dose-only effect, or effect the other way; inactive means no such curve, though single readings can be large or run the other way. Some of the results follow.
# Assay: IN Cell qHTS Assay for Inhibitors of the mTORC1 Signaling Pathway in MEF (Tsc2-/-, p53-/-) Cells: Sytravon; further: nearly all actives have a fitted effect of over 60% in size
# Conditions: phospho-rpS6 immunofluorescence, 24 h; series mostly up to 38.3 µM; activity, negative = inhibition: at the top concentration
# In short: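 Tsc2-/-, p53-/- MEFs (empty-vector) treated with compound 24 h at 37 degree Celsius, then fixed and stained for phospho-rpS6 Ser235/236 (Alexa-488) plus Hoechst. Reported as % positive cells, thresholds set against 7.5 nM rapamycin and DMSO wells.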
# Potency means the concentration at half of the fitted maximal effect.
SMILES,"activity, negative = inhibition",Potency
CS(=O)(=O)c1ncc(Cl)c(C(=O)N2CCN(c3cccc(Cl)c3)CC2)n1,–,0.521 µM (active)
CCCS(=O)(=O)c1c(S(=O)(=O)CCC)c2cc(C(C)(C)C)ccn2c1C(=O)c1ccc(OC)c(OC)c1,–,0.147 µM (active)
O=C(Nc1ccc(F)c(Cl)c1)c1cc(S(=O)(=O)N2CCCc3ccccc32)ccc1F,6.25% (inactive),–
O=C(CCS(=O)(=O)c1nc(-c2cccs2)cc(C(F)(F)F)n1)Nc1cc(Br)ccc1O,–,7.36 µM (active)
COc1ccc(CCN2C(=O)c3[nH]nc(-c4ccccc4O)c3C2c2ccccc2)cc1 (configuration not stated),-4.54% (inactive),–
O=C(Nc1ccc(Cl)c(C(F)(F)F)c1)c1ccc2c(c1)CCN2S(=O)(=O)c1ccccc1,-10.2% (inactive),–
CCNS(=O)(=O)c1ccc(NC(=O)CSc2nc(-c3ccco3)cc(C(F)(F)F)n2)cc1,–,0.233 µM (active)
CCc1ccc(CNC(=O)Cn2nc(-c3ccc(C)cc3)ccc2=O)cc1,6.25% (inactive),–
COc1ccccc1CN1CCC(CNC(=O)c2cnn(-c3ccccc3Cl)c2C2CCN(C(=O)OC(C)(C)C)CC2)CC1,-15.8% (inactive),–
CCc1ccc(Oc2nc3c(C)cccn3c(=O)c2/C=C(\C#N)c2nc3ccccc3[nH]2)cc1,-94.3% (inactive),–
COc1ccc(NC(=O)CCn2cnc3onc(-c4ccc(F)cc4)c3c2=O)cc1OC,-9.75% (inactive),–
COc1ccc(NC(=O)CCc2nc3c(C)nn(-c4ccc(C)cc4)c3n(C)c2=O)cc1,-1.68% (inactive),–
CCOC(=O)C(Cc1c[nH]c2ccccc12)NC(=O)COc1ccc(Cl)cc1 (configuration not stated),0% (inactive),–
CCc1ccc2c(c1)-c1ccccc1S(=O)(=O)N2CC(=O)N1CCC(C)CC1,-6.77% (inactive),–
COc1ccc(-c2ccc(CCC(=O)O)n2-c2cc(Cl)ccc2O)cc1,-13.7% (inactive),–
O=C(NC1CCN(Cc2ccccc2)CC1)c1ccc(Cn2c(=O)c3ccccc3n(Cc3ccc(F)cc3)c2=O)cc1,–,2.61 µM (active)
CCCCS(=O)(=O)c1oc(-c2cccs2)nc1S(=O)(=O)c1ccc(F)cc1,–,3.69 µM (active)
Cc1ccc(NC(=O)CSc2nc(-c3cccs3)cc(C(F)(F)F)n2)cc1C,-19.5% (inactive),–
Cc1ccc(C)c(NC(=O)Cn2cc(C(=O)c3cccs3)c3ccccc32)c1,-9.22% (inactive),–
CCCc1nn2c(=O)cc(COC(=O)c3cccc(NC(=O)c4ccc(OCC)cc4)c3)nc2s1,0% (inactive),–
COc1c(C)cc(Br)cc1C(=O)Nc1ccc(-c2nc3ncccc3o2)cc1,3.45% (inactive),–
CC(C)CN(CC(C)C)S(=O)(=O)c1ccc(C(=O)Nc2sc3c(c2C(N)=O)CCN(C(C)C)C3)cc1,6.25% (inactive),–
CCN(CC)CCCNC(=O)c1ccc(-c2nc(CN3CCc4ccccc43)c(C)o2)cc1,–,13.1 µM (active)

SMILES,"activity, negative = inhibition",Potency
Cc1cccc(N2CCN(c3ncnc4c3nc3n4CCCCC3)CC2C)c1 (configuration not stated),–,14.7 µM (active)
COc1cc2c(cc1OC)n(CC(=O)Nc1ccc(C)cc1C)c(=O)n1nc(-c3ccccc3)nc21,-81.9% (inactive),–
COc1cccc(C2CC(=O)Nc3cc4c(cc32)OCCO4)c1OC (configuration not stated),-21.4% (inactive),–
CC1CCn2c(nc3cc(C(=O)NCc4ccccc4)ccc32)C1 (configuration not stated),4.17% (inactive),–
CCOc1cc(CNC(=O)c2ccc(C)c(NC(=O)c3nsc4ccccc34)c2)ccc1OC,-1.04% (inactive),–
CCCCCn1c(-c2cccc(C)c2)nc2ccccc21,-18.9% (inactive),–
O=C(Nc1cc(Cl)cc(Cl)c1)c1ccc(F)c(S(=O)(=O)NC2CCCCC2)c1,6.25% (inactive),–
COc1ccccc1CNC(=O)CCCn1c(=O)c2ccccc2n(Cc2ccc(F)cc2)c1=O,-2.57% (inactive),–
Clc1cccc(-n2ncc3c(NC4CCCCC4)ncnc32)c1,6.25% (inactive),–
COc1cccc(OCc2nc3ccccc3n2CCOc2ccc(C)cc2)c1,-0.601% (inactive),–
CN1CCN(C2(CNC(=O)COc3ccc(C(C)(C)C)cc3)CCCCC2)CC1,–,14.7 µM (active)
Cc1nn(C(C)C(=O)NC2CCC(C)CC2)c(=O)c2c1sc1ccccc12 (configuration not stated),–,5.21 µM (active)
Cc1cccc(-n2ncc3c(Nc4c(C)cc(C)cc4C)ncnc32)c1,–,3.69 µM (active)
O=C(Nc1cc(Cl)cc(Cl)c1)c1cc(S(=O)(=O)NC2CCCC2)ccc1F,6.25% (inactive),–
CCN(CCCNC(=O)c1cc2c(=O)[nH]c3ccccc3c2s1)c1ccccc1,-22.3% (inactive),–
Cc1ccc(Nc2cc(C)nc3nc(Cc4ccc(Cl)cc4)nn23)cc1,-9.74% (inactive),–
CC1=C(C(=O)OCC2CCCCC2)C(c2ccc(Cl)cc2)CC(=O)N1 (configuration not stated),14.2% (inactive),–
Cc1ccc(S(=O)(=O)c2nnn3c2nc(NCc2cccs2)c2sccc23)cc1,-14.6% (inactive),–
CC(C)Oc1ccccc1-c1nc(SCC(=O)c2ccc(F)cc2)n[nH]1,-19.3% (inactive),–
Cc1ccc(NC(=O)c2cc(S(=O)(=O)NCCC3=CCCCC3)ccc2F)cc1C,6.25% (inactive),–
Cc1ccc(NC(=O)c2c(C)oc3ccc(O)c(CN(C)Cc4ccccc4)c23)c(C)c1,-15.8% (inactive),–
CCOC(=O)C1CCN(C(=O)CSc2c3c(nc4ccc(Cl)cc24)CCCC3)CC1,-16.3% (inactive),–
COc1cccc(-n2c(SCC(=O)Nc3c(C)cc(C)cc3C)nc3c([nH]c4ccccc43)c2=O)c1,-8.87% (inactive),–

SMILES,"activity, negative = inhibition",Potency
CCc1cnc2c(c1SCC(=O)NCc1ccccc1)c(=O)n(C)c(=O)n2C,0.735% (inactive),–
CCn1c(CN2CCOCC2)nc2cc(NC(=O)c3ccccc3[N+](=O)[O-])ccc21,2.58% (inactive),–
COc1ccc(-c2ccc(CCC(=O)O)n2-c2ccccc2O)cc1,-5% (inactive),–
CCC(C)NC(=O)c1ccc2c(c1)N=C(C)c1cc(C)ccc1S2 (configuration not stated),0.833% (inactive),–
Cc1ccc(NC(=O)c2cc(S(=O)(=O)NC3CCCCC3)ccc2F)cc1Cl,6.25% (inactive),–
O=C(Cn1c(=O)oc2cc(S(=O)(=O)NCc3ccccc3)ccc21)NCc1ccc(Cl)cc1,0% (inactive),–
CCC1CCCCN1CCCNC(=O)c1cc2c(Cl)nc3ccccc3c2s1 (configuration not stated),–,14.7 µM (active)
CCC1CN(C(=O)N2CCC(C(=O)NCCN(CC)CC)CC2)c2ccccc2O1 (configuration not stated),-0.799% (inactive),–
COc1ccc(Cn2c(C(=O)O)c(CNC3CCCCCC3)c3ccc(OC)cc32)cc1,-22.6% (inactive),–
COc1ccc(C(=O)N2CCc3cc(OC)c(OC)cc3C2COc2ccc3c(C)cc(=O)oc3c2)c(OC)c1 (configuration not stated),-9.89% (inactive),–
CCc1cccc(NC(=O)Cn2c(=O)n(CCC(=O)NCc3ccccc3Cl)c(=O)c3sccc32)c1,-100% (inactive),–
CCOc1ccc(NC(=O)CSc2oc(-c3ccc(F)cc3)nc2S(=O)(=O)c2ccc(C)cc2)cc1,–,2.33 µM (active)
CCN(C(=O)c1cc2c(=O)oc3ccc(C)cc3c2s1)c1ccccc1F,2.45% (inactive),–
CCc1ccc(Sc2cc(C(=O)NCCCN3CCCC(C)C3)c3ccccc3n2)cc1 (configuration not stated),6.25% (inactive),–
CCOc1ccc(NC(=O)Cn2c(=O)cc(C)c3c(C)nn(C)c32)cc1,-14.9% (inactive),–
COc1ccc(Nc2cc(C(=O)NCCCN3CCN(c4ccc(OC)cc4)CC3)c3ccccc3n2)cc1,0% (inactive),–
Cc1ccc(OCC(=O)Nc2ccc3nc(Nc4cccc(Cl)c4)cc(C)c3c2)cc1,–,14.7 µM (active)
CCCCOC(=O)c1ccc(NC(=O)Cc2coc3ccc(C(C)C)cc23)cc1,-1.11% (inactive),–
COc1cc(Cl)c(C)cc1Nc1c2c(nc3ccccc13)CCC2,-95.5% (inactive),–
CCC1=Nc2cc(C(=O)NCC(C)c3ccccc3)ccc2Sc2ccc(C)cc21 (configuration not stated),3.53% (inactive),–
Cc1cc(C)cc(OCC(=O)Nc2ccc(-c3nc4ncccc4o3)cc2C)c1,-21.9% (inactive),–
CN(C)C1(CNC(=O)COc2ccc(C(C)(C)C)cc2)CCCCC1,-7.34% (inactive),–
O=S(=O)(c1ccccc1F)N1CCC(Oc2ccc(-n3cnnn3)cc2)CC1,1.79% (inactive),–

SMILES,"activity, negative = inhibition",Potency
COc1ccc(C2C(C(=O)Nc3ccccc3)=C(C)Nc3nc(-c4ccc(Cl)cc4)nn32)cc1 (configuration not stated),–,13.1 µM (active)
O=C(CC1(O)C(=O)N(Cc2ccccc2)c2ccc(Br)cc21)c1ccccc1 (configuration not stated),–,16.5 µM (active)
CCOC(=O)CN1C(=O)C(O)(CC(=O)c2cc(OC)ccc2OC)c2ccccc21 (configuration not stated),46% (inactive),–
CCC1CN(C(=O)NCc2cccc(OC)c2)c2cc(Cl)ccc2O1 (configuration not stated),-9.57% (inactive),–
COc1cc(C(=O)CC2(O)C(=O)N(Cc3ccccc3Cl)c3ccccc32)cc(OC)c1OC (configuration not stated),–,0.147 µM (active)
CCc1ccc(CNC(=O)COc2cc(=O)n(CC)c3ccccc23)cc1,8.06% (inactive),–
CCc1cccc(NC(=O)c2oc3ccc4c(c3c2C)C(=O)CC(C)(C)O4)c1,-21.1% (inactive),–
O=C(NCCSc1c(-c2ccc(F)cc2)[nH]c2ccccc12)c1ccc(S(=O)(=O)N2CCOCC2)cc1,4.61% (inactive),–
Cc1ccc(NC(=O)CCNS(=O)(=O)c2cccc3nonc23)cc1Cl,5.36% (inactive),–
COc1ccc(CCNC(=O)c2nn(C)c3c2CSc2ccccc2-3)cc1OC,-7.86% (inactive),–
COc1ccc(-c2nc(S(=O)(=O)c3ccc(C)cc3)c(N3CCCCC3)o2)cc1,–,13.1 µM (active)
CCS(=O)(=O)c1oc(-c2ccc(F)cc2)nc1S(=O)(=O)c1ccc(Br)cc1,–,2.93 µM (active)
Cc1cccc(Cc2c(C)nc3nc(SCC(=O)NCc4ccc(F)cc4)nn3c2C)c1,-21.1% (inactive),–
O=C(COC(=O)c1cccc(NC(=O)c2ccc(Br)cc2)c1)c1ccc(Br)cc1,9.28% (inactive),–
CCC1CCCCN1C(=O)CSc1n[nH]c(-c2ccccc2)n1 (configuration not stated),17.6% (inactive),–
Cc1ccccc1Nc1c(-c2c[nH]c3ccccc23)nc2cccc(C)n12,-70% (inactive),–
O=C(NCc1ccccc1Cl)c1nnc(Cc2cccc(F)c2)o1,-10.8% (inactive),–
COc1cccc(C(=O)CC2(O)C(=O)N(Cc3ccccc3)c3ccccc32)c1 (configuration not stated),-15.2% (inactive),–
Fc1ccc(-c2csc(=Nc3cccc(C(F)(F)F)c3)n2Cc2ccc3c(c2)OCO3)cc1,6.58% (inactive),–
Cc1ccc(NC(=O)c2cc(S(=O)(=O)NCCC3=CCCCC3)ccc2F)cc1F,6.25% (inactive),–
O=C(NCc1ccccc1Cl)c1cnc(N2CCCCC2)c2ccccc12,-24.1% (inactive),–
Cc1ccc(-n2ncc(C(=O)NCc3cccs3)c2C2CCN(C(=O)OC(C)(C)C)CC2)cc1C,-5.66% (inactive),–
CCN1CCOC(=O)C1CC(=O)Nc1ccc(Br)cc1 (configuration not stated),14.1% (inactive),–
